# Granule exo inh: blocks lytic granule exocytosis; TALL-104 LAMP-1 surface exposure, flow cytometry; cells stimulated with thapsigargin and PMA; inhibition, % at 10 µM; hit rate 0.66% among 360,000;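 active means inhibition above about 55%, limit read from the data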
# NTR1 agonist: NTR1 (human) agonism; activation, % at 20 µM; P30989; AID 493036; hit rate 0.17% among 330,000; NTR1-U2OS beta-arrestin-GFP spot imaging, agonist mode;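 active means activation at or above 40% of the spot to cytoplasm intensity ratio, with at least 20 cells analyzed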;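 further: 0% = DMSO without peptide and 100% = 100 nM NTR1 peptide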
# ABHD5 PLIN5 PPI: ABHD5-PLIN5 protein interaction inhibition | Q00G26+Q8WTS1 | Split G. princeps luciferase complementation, luminescence, 4 h | inhibition, % at 4 µM | hit rate 0.78% among 360,000;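 active means inhibition above the mean inhibition across every tested compound plus 3 SD, cut at about 22% in these data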;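 further: 0% = DMSO only wells and the 100% control is not disclosed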
# Target sequence (Q00G26 whole entry, looked up): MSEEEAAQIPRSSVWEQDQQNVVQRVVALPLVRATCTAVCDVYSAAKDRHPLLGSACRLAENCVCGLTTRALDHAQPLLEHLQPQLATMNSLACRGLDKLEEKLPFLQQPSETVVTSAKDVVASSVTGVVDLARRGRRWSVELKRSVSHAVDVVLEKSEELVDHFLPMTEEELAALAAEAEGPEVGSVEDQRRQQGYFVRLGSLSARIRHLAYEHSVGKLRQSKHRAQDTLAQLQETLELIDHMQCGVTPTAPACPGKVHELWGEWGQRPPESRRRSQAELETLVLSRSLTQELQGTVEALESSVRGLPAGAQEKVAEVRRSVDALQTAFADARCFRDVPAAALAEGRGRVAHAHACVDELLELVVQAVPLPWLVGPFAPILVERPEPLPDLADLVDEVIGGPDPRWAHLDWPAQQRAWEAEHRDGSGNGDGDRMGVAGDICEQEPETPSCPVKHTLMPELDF
# Target sequence (Q8WTS1 whole entry, looked up): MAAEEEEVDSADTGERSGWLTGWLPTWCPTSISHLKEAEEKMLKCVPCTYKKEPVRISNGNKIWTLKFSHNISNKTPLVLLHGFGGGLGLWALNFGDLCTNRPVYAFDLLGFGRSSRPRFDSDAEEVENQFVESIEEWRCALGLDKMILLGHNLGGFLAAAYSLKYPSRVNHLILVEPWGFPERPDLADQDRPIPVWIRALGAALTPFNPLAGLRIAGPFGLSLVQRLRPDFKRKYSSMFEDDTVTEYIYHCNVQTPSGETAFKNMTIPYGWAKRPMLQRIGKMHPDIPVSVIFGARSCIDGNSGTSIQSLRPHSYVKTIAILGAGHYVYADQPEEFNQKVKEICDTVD
# B2AR ag: agonists of human beta-2 adrenergic receptor inducing internalization; P07550; Am2.2-beta2AR cells, FAP receptor internalization, flow cytometry; response, % (test concentration not listed); hit rate 0.43% among 340,000;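 active means response above a set limit, near 3 SD of response in nonfluorescent compounds, cut at about 42% in these data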
# m5-HT2A agonist: agonists of mouse serotonin 5-HT2A receptor (HTR2A). P35363. CHO-K1 mHTR2A beta-arrestin complementation, luminescence; percent of 30 µM serotonin response. activation, % at 7.6 µM. hit rate 0.66% among 360,000. AID 624169;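 active means activation above a run cutoff, the mean activation of all tested compounds plus 3 SD, cut at about 14% in these data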;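 further: 0% = plate median of compound wells and 100% = 30 µM serotonin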
# Granule exo CP1: lytic granule exocytosis inhibition; shares compounds with Granule exo inh; inhibition, % at 10 µM; hit rate 11% among 1,500; TALL-104 cells, LAMP-1 externalization, flow cytometry; stimulated with PMA plus thapsigargin; in the data active means inhibition above about 60%;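 further: 0% = stimulated vehicle wells and 100% = unstimulated wells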
# An asterisk follows results filed as active; ? = inconclusive; nt = no result shown. The list is not random: actives were taken first. Their share in the collection is about 2.3%.
SMILES,Granule exo inh,NTR1 agonist,ABHD5 PLIN5 PPI,B2AR ag,m5-HT2A agonist,Granule exo CP1
CCOC(=O)C1=CCN(S(=O)(=O)c2ccc(C)cc2)C1c1ccccc1F (configuration not stated),-3.1,nt,3.3,nt,4.0,nt
CCOc1ccc(C(=O)CCN2CCCCC2)cc1,93.0*,0.3,1.4,-4.2,-4.7,-11.3
Fc1ccccc1CSc1nnc(-c2cnccn2)n1Cc1ccco1,-10.7,3.0,-0.2,-2.2,-0.2,nt
CCCN(Cc1nnc(-c2cccs2)o1)C(=O)CN1C(=O)NC2(CCCCC2C)C1=O (configuration not stated),-1.1,2.0,3.5,-7.7,-7.0,nt
O=C(NCC1CCCO1)c1cc(S(=O)(=O)Nc2ccc(Br)cc2)ccc1Cl (configuration not stated),82.9*,3.7,-8.8,6.5,3.5,-4.9
CCCN(C(=O)COc1ccc(Cl)cc1Cl)c1c(N)n(Cc2ccccc2)c(=O)[nH]c1=O,83.1*,2.7,0.6,-16.2,1.1,-3.4
CCCN(CC(=O)Nc1ccc(F)c(F)c1F)C(=O)c1ccc(N2CCCC2=O)cc1,-3.2,0.3,0.6,-7.1,-1.7,nt
CC(C)(C)c1ccc(C(=O)NCC(=O)NCc2ccccn2)cc1,-2.1,-1.1,6.1,-5.2,-1.2,nt
Cc1noc(C)c1S(=O)(=O)N(C)C[C@H]1Oc2c(NC(=O)Nc3ccccc3)cccc2C(=O)N([C@H](C)CO)C[C@@H]1C,65.4*,7.0,-3.7,-2.1,6.2,-14.1
COc1ccc(C(=O)/C=C/c2ccccc2OC)c(OC(=O)c2ccc([N+](=O)[O-])cc2)c1,-0.9,2.3,-0.6,-0.8,0.8,nt
Cc1ccc(N2CCN(C(=O)N3CCCC3)CC2)cc1Cl,1.2,-0.1,2.6,-12.8,2.1,nt
Clc1ccc(CNC2CCN(Cc3ccccc3)CC2)cc1,67.2*,0.3,0.3,-6.1,-5.1,-11.5
Cc1cc(/C=C2\SC(=S)N(Cc3ccco3)C2=O)c(C)n1-c1ccccc1,4.4,-2.0,7.2,-247.4,-5.4,nt
CCOc1ccc(S(=O)(=O)N2CCN(Cc3ccc4c(c3)OCO4)CC2)cc1C,65.3*,0.5,-25.2,2.6,-4.0,-13.9
Cc1ccccc1CC1CCN(CCCNC(=O)Nc2ccccc2)CC1,63.2*,-0.3,-1.0,-3.2,-1.4,-13.1
O=C1Nc2ccccc2C12Nc1ccccc1-c1nc3ccccc3n12 (configuration not stated),55.8*,-0.8,-1.3,-6.0,-1.2,-3.1
C(=C\c1ccccc1)/CN1CCN(C(c2cc3ccccc3o2)c2nnnn2Cc2ccccc2)CC1 (configuration not stated),31.1,nt,6.9,nt,1.7,nt
COc1ccc(CNC(=O)CCCCCNC(=O)N2CCn3c2nc2ccccc23)cc1,-1.7,1.9,-9.2,-20.0,-3.0,nt
Cc1cc(NC(C)c2ccccc2)n2ncc(-c3ccccc3)c2n1 (configuration not stated),95.3*,7.1,-11.2,3.8,-0.3,18.0
COc1cc(C(CCN2CCOCC2)c2c(OC)cc(OC)c3c(-c4ccccc4)cc(=O)oc23)cc(OC)c1OC (configuration not stated),31.0,3.8,11.0,-0.8,-4.6,nt
C=C(c1ccccc1)c1ccccc1N,-4.0,-3.0,5.2,2.2,0.2,nt
CCC(=O)Nc1nonc1-c1nc2ccccc2n1CCC(C)C,62.8*,8.2,-3.6,7.3,1.4,-5.7
CC(C)(C)CN1CCN(CC#Cc2ccccc2)CC1CCO (configuration not stated),7.4,1.2,2.9,1.1,-1.3,nt
COc1ccc([N+](=O)[O-])cc1Nc1c2ccccc2nc2ccccc12,72.9*,13.8,5.5,6.6,-2.9,73.2*
Cc1[nH]nc2c1C(c1ccc(-c3ccccc3C#N)o1)C(C#N)=C(N)O2 (configuration not stated),1.9,8.6,-1.6,11.4,-1.3,nt
SMILES,Granule exo inh,NTR1 agonist,ABHD5 PLIN5 PPI,B2AR ag,m5-HT2A agonist,Granule exo CP1
CC(=O)CCc1oc2ccc(C)cc2c1-c1ccc(C)o1,91.3*,4.2,13.2,-4.8,4.3,-10.7
CCCNC(=O)c1cc(C2CCCCN2C(=O)c2ccc(C(C)C)cc2)on1 (configuration not stated),1.8,nt,6.5,nt,1.9,nt
O=C(CCN1CCOCC1)c1ccc(Br)cc1,95.7*,0.3,-2.8,1.5,2.5,40.9
Cc1cccc2cc(CN(CCN(C)C)C(=S)Nc3ccccc3)c(=O)[nH]c12,5.1,2.5,3.9,2.5,-6.1,nt
Cn1c(SCc2cccc(C#N)c2)nc2ccccc2c1=O,70.7*,1.2,2.9,-2.0,6.8,-4.0
Cc1ccccc1-c1cnc(C(O)c2ccc(Cl)cc2)[nH]1 (configuration not stated),?,nt,-10.7,nt,-9.0,nt
O=C(CCS(=O)(=O)c1ccccc1)N(CCCN1CCOCC1)c1nc2ccccc2s1,58.3*,9.7,-2.9,5.8,-4.2,-9.2
Cc1ccc(C)c(N2CCN(C(=O)c3ccc(CS(=O)Cc4cccc(Cl)c4)o3)CC2)c1 (configuration not stated),57.7*,7.5,4.5,5.8,1.0,-4.7
Clc1ccc(/C=C\c2nccc3c2[nH]c2ccccc23)cc1,87.7*,nt,-13.7,-0.8,2.1,3.8
O=C(CSc1ccc(F)cc1)Nc1cccc(S(=O)(=O)N2CCOCC2)c1,1.8,-0.7,-0.7,-1.1,-2.8,nt
CC(NC(=O)C(C)N1c2cccc3cccc(c23)S1(=O)=O)c1ccccc1 (configuration not stated),81.9*,0.4,-3.0,1.2,-4.3,-6.4
COCCN(Cc1cccs1)S(=O)(=O)c1ccc(-c2ccc(=O)[nH]n2)s1,0.5,4.1,4.6,2.8,-2.0,nt
CC(=O)c1ccccc1NC(=O)CN1C(=O)NC2(CCCCCCC2)C1=O,-3.0,nt,6.4,-7.4,5.8,nt
COc1ccc(F)cc1-c1cc(NC(C)=O)c2ncc(-c3cccc(C(F)(F)F)c3)n2c1,58.3*,nt,-0.2,nt,1.2,42.7
COCCNC(=O)C1CCCN(Cc2ccc(C(C)C)cc2)CC1 (configuration not stated),67.5*,nt,-1.5,nt,-3.2,-3.8
CC(=O)c1c(CSc2ccccc2)oc2ccc(O)c(CN(C)C)c12,65.7*,0.8,12.0,-4.4,-5.9,-12.6
Clc1ccc(CNc2ccc(N3CCN(Cc4ccccc4)CC3)cc2)cc1,66.8*,2.0,-9.9,-2.5,-6.9,-13.4
O=C1NC[C@H](Cc2ccccc2)N(CCc2cccc(F)c2)C1=O,61.3*,-2.8,3.3,-4.9,5.0,-12.9
O=C1Nc2ccccc2C1=Nc1ccccc1-c1ccccc1,-21.5,nt,-16.5,1.1,-3.5,nt
CCNC(=S)N/N=C/c1sccc1C,nt,3.5,nt,nt,nt,nt
CCc1ccc(NC(=O)CC2C(=O)N(c3ccc(C)cc3)C(=O)N2C2CC2)cc1 (configuration not stated),2.4,-2.1,3.4,-7.2,1.5,nt
CCSc1nc2c(c(=O)[nH]c(=O)n2C)n1CC(O)COc1ccccc1 (configuration not stated),87.1*,1.4,-5.7,4.5,3.8,-2.3
CCn1c(=O)c2c3c(sc2n2c(SCc4ccc(F)cc4)nnc12)CCCC3,56.3*,7.3,3.6,4.8,5.9,-2.3
CN1CCCN(Cc2ccccc2Br)CC1,-3.2,-0.8,1.6,-7.5,-4.6,nt
O=C(NC1CCCC1)c1ccc2c(c1)N(Cc1ccccc1)CCS2,69.5*,1.1,-0.9,1.5,8.2,-5.2

# Compound activity from PubChem BioAssay.
